# Source: PubChem
# The entries come from a sample that favours hits as a whole.
# ROC1-CUL1 inh: blocks human RBX1-Cullin-1 di-ubiquitin formation | in vitro K48 di-Ub FRET, acceptor:donor ratio, 45 min | inhibition, % at 10 µM | 140,000 tested, 0.6% active | AID 1347404; in the data active means inhibition above about 25%
# Target sequence (P62877 whole entry, looked up): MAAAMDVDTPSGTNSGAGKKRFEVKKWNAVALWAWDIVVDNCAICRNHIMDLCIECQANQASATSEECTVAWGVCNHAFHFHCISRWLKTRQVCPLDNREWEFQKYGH
# Target sequence (Q13616 whole entry, looked up): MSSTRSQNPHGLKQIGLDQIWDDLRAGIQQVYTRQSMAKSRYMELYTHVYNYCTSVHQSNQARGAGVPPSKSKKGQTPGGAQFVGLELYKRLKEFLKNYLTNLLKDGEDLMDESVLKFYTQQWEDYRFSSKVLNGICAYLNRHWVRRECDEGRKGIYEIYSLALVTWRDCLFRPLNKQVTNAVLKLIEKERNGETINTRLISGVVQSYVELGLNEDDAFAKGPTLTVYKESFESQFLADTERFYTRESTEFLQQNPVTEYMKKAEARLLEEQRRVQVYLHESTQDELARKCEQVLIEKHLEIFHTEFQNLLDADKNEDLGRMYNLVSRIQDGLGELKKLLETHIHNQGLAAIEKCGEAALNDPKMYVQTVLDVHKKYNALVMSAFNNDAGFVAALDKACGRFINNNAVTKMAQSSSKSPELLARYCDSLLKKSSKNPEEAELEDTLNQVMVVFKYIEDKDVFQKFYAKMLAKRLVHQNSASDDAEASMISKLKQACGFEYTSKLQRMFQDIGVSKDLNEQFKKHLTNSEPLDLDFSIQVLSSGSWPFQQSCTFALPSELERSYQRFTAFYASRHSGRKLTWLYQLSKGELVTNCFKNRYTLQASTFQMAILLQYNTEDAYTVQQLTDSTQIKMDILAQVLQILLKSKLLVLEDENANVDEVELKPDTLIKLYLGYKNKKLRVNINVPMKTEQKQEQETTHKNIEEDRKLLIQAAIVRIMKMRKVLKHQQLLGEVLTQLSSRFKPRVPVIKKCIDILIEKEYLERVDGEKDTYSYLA
# A number is an active result; n = inactive.
SMILES,ROC1-CUL1 inh
COc1cc(N2CCCC2)c(OC)cc1/C=C1\SC(=O)N(Cc2ccc(C)cc2)C1=O,n
CCOc1cc(/C=C2\C(=O)N(c3ccccc3)C(=S)N2c2ccc(CC)cc2)c(Br)cc1O,n
Cc1cc(Cl)ccc1OC(C)C(=O)N1CCc2c(cnc(C)c2CNC(=O)c2ccccc2F)C1 (configuration not stated),n
O=C1C(=O)N(c2nnc(SCc3ccccc3Cl)s2)C(c2ccc(Cl)cc2)C1C(=O)c1cc2ccccc2o1 (configuration not stated),29
O=C1C2C(c3ccc(Br)cc3)OC3(C(=O)c4ccccc4C3=O)C2C(=O)N1c1ccc([N+](=O)[O-])cc1 (configuration not stated),n
COc1cc(/C=C2\SC(=O)N(c3ccc(Cl)cc3)C2=O)cc(Cl)c1O,63
COc1ccc(N2C(=O)/C(=C\c3ccc(O)c(Br)c3)SC2=S)cc1,42
Cc1cc2c(c(=O)o1)C(c1cccc(F)c1F)C(C#N)C(=N)O2 (configuration not stated),n
O=C1N=C2SC3C4CCC(C4)C3C(c3ccc(O)cc3)C2S1 (configuration not stated),n
O=[N+]([O-])c1ccc(-c2c(-c3ccccc3)csc2N2CCCCC2)cc1,n
CCOc1cc(/C=C2\SC(=S)N(c3ccc(OC)cc3)C2=O)ccc1OCC(=O)O,57
O=C1N(CCC2CCCCC2)CCCC1(O)CN1CCCC1 (configuration not stated),n
CC(C)c1ccc(C(=O)CC2(O)C(=O)N(Cc3ccc(Cl)cc3)c3ccccc32)cc1 (configuration not stated),n
C=CCSc1nnc2c(n1)OC(c1cc(C)ccc1C)N(C(C)=O)c1ccccc1-2 (configuration not stated),n
Cc1cccc(C2=NN3C(=N)/C(=C\c4ccc([N+](=O)[O-])o4)C(=O)N=C3S2)c1,106.4
CC(C)C(C)OC1CC(=O)CC2C(=O)c3c(O)ccc(O)c3C(=O)C12 (configuration not stated),60
COc1ccc(/C=C2\CCC/C(=C\c3ccc(OC)c(OC)c3)C2=O)cc1OC,n
Nn1c(SCc2ccccc2)nc2sc3c(c2c1=O)CCCC3,n
O=C1NC(=S)N(c2cccc(Br)c2)C(=O)/C1=C/c1cc(Br)c(O)c(Br)c1,n
CCCCCCCC1=NN2C(=N)/C(=C/c3ccc(-c4ccc(F)cc4)o3)C(=O)N=C2S1,n
O=C1C=C(c2cccs2)N(c2ccc(Cl)cc2)C(=O)C1c1ccccc1 (configuration not stated),n
COC(=O)c1cccc(-c2ccc(/C=C3/C(=O)NN(c4ccc(C)c(C)c4)C3=O)o2)c1,n
CCCN1C/C(=C/c2ccc(F)cc2)C(=O)/C(=C/c2ccc(F)cc2)C1,n
CCOc1ccc(OCC)c(N2C(=O)NC(=O)/C(=C\c3cccs3)C2=O)c1,n
COc1ccc(Cl)cc1NC(=O)c1c(NCc2ccc(C)o2)sc2c1CCCCC2,26
SMILES,ROC1-CUL1 inh
Cc1ccc(-n2c(-c3ccccc3)cc(/C=C3\C(=O)NC(=S)N(c4ccc(C)c(C)c4)C3=O)c2-c2ccccc2)cc1,n
CC(C)(C)c1ccc(CC2=NC(=O)NC2=O)cc1,n
Cc1nn(Cc2ccccc2Cl)c(C)c1NC(=O)C(F)(F)F,n
O=C1C2C(c3ccccc3)OC3(C(=O)c4ccccc4C3=O)C2C(=O)N1c1ccc(F)cc1 (configuration not stated),n
COC(=O)[C@]1(C)C[C@H](C(=O)NC2CCCC2)[C@H](c2ccccc2C)N1C,n
CCNC(=O)c1ccc(NS(C)(=O)=O)c(C)c1,n
O=C1NC(=S)N(c2ccc(Cl)cc2)C(=O)/C1=C\c1ccc(-c2cccc(C(=O)O)c2)o1,100
CN(C)c1ccc(/C=C\c2ccccc2)cc1,n
Cc1cc(/C=C2/SC(=S)NC2=O)c(C)n1-c1ccccc1,n
COc1cc2c(cc1OC)CN(CC(O)COc1ccc(C)cc1)CC2 (configuration not stated),n
O=C(Cc1ccc(N2CCC(NCc3cnn(-c4ccccc4)n3)CC2)cc1)N1CCC(O)CC1,n
O=C1NC(=S)S/C1=C/c1ccc(F)cc1,n
Cc1ccc(S(=O)(=O)Nc2ccc(S(=O)(=O)N(C)Cc3ccccc3)cc2)cc1,n
CCC1C(=O)NCCN1c1ccc(C(=O)NCCCc2c(C)noc2C)cn1 (configuration not stated),n
CC(C)[C@H]1COC(=O)N1CC(=O)N1CCC(CCN2CCCC2=O)CC1,n
COc1cc(NS(=O)(=O)c2ccc(NS(=O)(=O)c3ccccc3)cc2)nc(OC)n1,n
COc1cccc(NC(=O)CSc2nc3c(c(=O)n(C)c(=O)n3C)n2Cc2ccccc2F)c1,n
CN1C2CCC1/C(=C/c1cc(Br)cs1)C(=O)/C2=C\c1cc(Br)cs1,n
Nc1sccc1C(=O)c1ccccc1,n
COC1CCCN(C(=O)c2coc(CN3CCN(C/C=C/c4ccccc4)CC3)n2)C1 (configuration not stated),n
O=C1C(=O)N(c2nnc(SCc3ccccc3F)s2)C(c2ccc(Cl)cc2)C1C(=O)c1cc2ccccc2o1 (configuration not stated),n
CCOC(=O)C#CCN1C(=O)c2ccccc2C1=O,40.4
Nc1ncc2c3c1c(=O)c1ccccc1n3CCC2,50
N#CC1C=C(C(=O)O)C(=O)N=C1SCc1ccccc1Cl (configuration not stated),73
O=C1C(=O)/C(=C/c2ccccc2)CCC/C1=C/c1ccccc1,n
SMILES,ROC1-CUL1 inh
COc1ccc(CCNC(=S)Nc2cccc(Cl)c2)cc1,n
CCCCCCOc1ccc(/C(CCCCC/C(=N\O)c2ccc(OCCCCCC)cc2)=N\O)cc1,n
CCCC(=O)Nc1ccc(S(=O)(=O)N2CCCCC2C)cc1 (configuration not stated),n
O=C(c1ccc(Br)cc1)N(Cc1ccc(Cl)cc1)C1CCS(=O)(=O)C1 (configuration not stated),n
COC(=O)CN1C(=O)S/C(=C/c2cc(Br)c(Sc3ccc(Cl)cc3)o2)C1=O,n
Cc1noc(C)c1C(=O)N1CCCC(CNS(=O)(=O)Cc2ccccc2)C1 (configuration not stated),n
Cc1ccccc1OCC(=O)NNc1ccc([N+](=O)[O-])cc1[N+](=O)[O-],36
O=C1/C(=C\c2cn(Cc3ccc(F)cc3)c3ccccc23)SC(=Nc2ccccc2)N1CCc1ccccc1,n
O=C(N/N=C/c1cc([N+](=O)[O-])ccc1O)c1cnccn1,n
Cc1cc(C)cc(NC(=O)c2cc([N+](=O)[O-])ccc2Cl)c1,n
COc1ccccc1-c1ccnc(-n2ncc(C(=O)N3CCN(C/C=C/c4ccccc4)CC3)c2C)n1,n
O=C1NC(=S)NC(=O)C1=Cc1cc(Br)c(Sc2ccc(Cl)cc2)o1,n
CN1C(=S)N(c2ccc(Cl)cc2)C(=O)/C1=C/c1cn(CC(=O)NCc2ccco2)c2ccccc12,n
O=C1CC(c2ccccc2)CC(=NCc2ccc3c(c2)OCO3)C1C(=S)Nc1ccccc1 (configuration not stated),n
CCCCCC1=NN2C(=N)/C(=C\c3ccc([N+](=O)[O-])o3)C(=O)N=C2S1,101
COc1cc(NS(=O)(=O)c2ccc(NC(=O)Nc3cccc(Cl)c3)cc2)nc(OC)n1,n
O=C(NCCN1CCOCC1)c1cnccn1,n
O=C1NN(c2ccc(F)c(Cl)c2)C(=O)/C1=C/c1ccc(-c2ccc(Cl)cc2)o1,n
CN(C)c1ccccc1/C=C1\Oc2ccccc2C1=O,27
COC(=O)COc1ccccc1/C=C1/C(=O)N(c2ccc(Cl)cc2)C(=S)N1C,n
COCC1CCCN(C(=O)c2cc(Cn3ccnc3C(C)C)[nH]n2)C1 (configuration not stated),n
CC1(N2CCCCC2)C(=O)c2ccccc2C1=O,n
Cc1cn2c3c(=O)[nH]c(=O)n(C)c3nc2n1-c1cccc(O)c1,n
NCCc1cc(=O)[nH]c(-c2ccccn2)n1,n
COc1ccc(N2C(=O)/C(=C/c3cc(C)n(-c4ccc(Cl)c(C(=O)O)c4)c3C)C(=O)NC2=S)c(OC)c1,79
CC1=NOC(=O)/C1=C\c1ccc(N(C)C)cc1,n
COc1ccc(CNC(=O)CCC2CCCN(C(=O)c3csnn3)C2)c(OC)c1 (configuration not stated),n
COC(=O)c1ccc(Oc2ncccc2N)cc1,n
